Test results taken from the supplement of paper PMC11732987, “Enantioselective OTUD7B fragment discovery through chemoproteomics screening and high-throughput optimisation” (Communications Chemistry, 2025).

What was measured:
Assay in all cases: log2 ratio of Biotin-Ahx-Ub-VS probe labelling (fragment/DMSO); higher = less target engagement (more negative = stronger competition), active = hit call of the paper (q ≤ 0.05, log2 ratio ≤ -1)
Settings in all cases: compound concentration: 200 uM; treatment time: 3 h
USP34 = USP34 (UniProt Q70CQ2)
USP34, sequence (Q70CQ2 whole entry, the tested form may be a part): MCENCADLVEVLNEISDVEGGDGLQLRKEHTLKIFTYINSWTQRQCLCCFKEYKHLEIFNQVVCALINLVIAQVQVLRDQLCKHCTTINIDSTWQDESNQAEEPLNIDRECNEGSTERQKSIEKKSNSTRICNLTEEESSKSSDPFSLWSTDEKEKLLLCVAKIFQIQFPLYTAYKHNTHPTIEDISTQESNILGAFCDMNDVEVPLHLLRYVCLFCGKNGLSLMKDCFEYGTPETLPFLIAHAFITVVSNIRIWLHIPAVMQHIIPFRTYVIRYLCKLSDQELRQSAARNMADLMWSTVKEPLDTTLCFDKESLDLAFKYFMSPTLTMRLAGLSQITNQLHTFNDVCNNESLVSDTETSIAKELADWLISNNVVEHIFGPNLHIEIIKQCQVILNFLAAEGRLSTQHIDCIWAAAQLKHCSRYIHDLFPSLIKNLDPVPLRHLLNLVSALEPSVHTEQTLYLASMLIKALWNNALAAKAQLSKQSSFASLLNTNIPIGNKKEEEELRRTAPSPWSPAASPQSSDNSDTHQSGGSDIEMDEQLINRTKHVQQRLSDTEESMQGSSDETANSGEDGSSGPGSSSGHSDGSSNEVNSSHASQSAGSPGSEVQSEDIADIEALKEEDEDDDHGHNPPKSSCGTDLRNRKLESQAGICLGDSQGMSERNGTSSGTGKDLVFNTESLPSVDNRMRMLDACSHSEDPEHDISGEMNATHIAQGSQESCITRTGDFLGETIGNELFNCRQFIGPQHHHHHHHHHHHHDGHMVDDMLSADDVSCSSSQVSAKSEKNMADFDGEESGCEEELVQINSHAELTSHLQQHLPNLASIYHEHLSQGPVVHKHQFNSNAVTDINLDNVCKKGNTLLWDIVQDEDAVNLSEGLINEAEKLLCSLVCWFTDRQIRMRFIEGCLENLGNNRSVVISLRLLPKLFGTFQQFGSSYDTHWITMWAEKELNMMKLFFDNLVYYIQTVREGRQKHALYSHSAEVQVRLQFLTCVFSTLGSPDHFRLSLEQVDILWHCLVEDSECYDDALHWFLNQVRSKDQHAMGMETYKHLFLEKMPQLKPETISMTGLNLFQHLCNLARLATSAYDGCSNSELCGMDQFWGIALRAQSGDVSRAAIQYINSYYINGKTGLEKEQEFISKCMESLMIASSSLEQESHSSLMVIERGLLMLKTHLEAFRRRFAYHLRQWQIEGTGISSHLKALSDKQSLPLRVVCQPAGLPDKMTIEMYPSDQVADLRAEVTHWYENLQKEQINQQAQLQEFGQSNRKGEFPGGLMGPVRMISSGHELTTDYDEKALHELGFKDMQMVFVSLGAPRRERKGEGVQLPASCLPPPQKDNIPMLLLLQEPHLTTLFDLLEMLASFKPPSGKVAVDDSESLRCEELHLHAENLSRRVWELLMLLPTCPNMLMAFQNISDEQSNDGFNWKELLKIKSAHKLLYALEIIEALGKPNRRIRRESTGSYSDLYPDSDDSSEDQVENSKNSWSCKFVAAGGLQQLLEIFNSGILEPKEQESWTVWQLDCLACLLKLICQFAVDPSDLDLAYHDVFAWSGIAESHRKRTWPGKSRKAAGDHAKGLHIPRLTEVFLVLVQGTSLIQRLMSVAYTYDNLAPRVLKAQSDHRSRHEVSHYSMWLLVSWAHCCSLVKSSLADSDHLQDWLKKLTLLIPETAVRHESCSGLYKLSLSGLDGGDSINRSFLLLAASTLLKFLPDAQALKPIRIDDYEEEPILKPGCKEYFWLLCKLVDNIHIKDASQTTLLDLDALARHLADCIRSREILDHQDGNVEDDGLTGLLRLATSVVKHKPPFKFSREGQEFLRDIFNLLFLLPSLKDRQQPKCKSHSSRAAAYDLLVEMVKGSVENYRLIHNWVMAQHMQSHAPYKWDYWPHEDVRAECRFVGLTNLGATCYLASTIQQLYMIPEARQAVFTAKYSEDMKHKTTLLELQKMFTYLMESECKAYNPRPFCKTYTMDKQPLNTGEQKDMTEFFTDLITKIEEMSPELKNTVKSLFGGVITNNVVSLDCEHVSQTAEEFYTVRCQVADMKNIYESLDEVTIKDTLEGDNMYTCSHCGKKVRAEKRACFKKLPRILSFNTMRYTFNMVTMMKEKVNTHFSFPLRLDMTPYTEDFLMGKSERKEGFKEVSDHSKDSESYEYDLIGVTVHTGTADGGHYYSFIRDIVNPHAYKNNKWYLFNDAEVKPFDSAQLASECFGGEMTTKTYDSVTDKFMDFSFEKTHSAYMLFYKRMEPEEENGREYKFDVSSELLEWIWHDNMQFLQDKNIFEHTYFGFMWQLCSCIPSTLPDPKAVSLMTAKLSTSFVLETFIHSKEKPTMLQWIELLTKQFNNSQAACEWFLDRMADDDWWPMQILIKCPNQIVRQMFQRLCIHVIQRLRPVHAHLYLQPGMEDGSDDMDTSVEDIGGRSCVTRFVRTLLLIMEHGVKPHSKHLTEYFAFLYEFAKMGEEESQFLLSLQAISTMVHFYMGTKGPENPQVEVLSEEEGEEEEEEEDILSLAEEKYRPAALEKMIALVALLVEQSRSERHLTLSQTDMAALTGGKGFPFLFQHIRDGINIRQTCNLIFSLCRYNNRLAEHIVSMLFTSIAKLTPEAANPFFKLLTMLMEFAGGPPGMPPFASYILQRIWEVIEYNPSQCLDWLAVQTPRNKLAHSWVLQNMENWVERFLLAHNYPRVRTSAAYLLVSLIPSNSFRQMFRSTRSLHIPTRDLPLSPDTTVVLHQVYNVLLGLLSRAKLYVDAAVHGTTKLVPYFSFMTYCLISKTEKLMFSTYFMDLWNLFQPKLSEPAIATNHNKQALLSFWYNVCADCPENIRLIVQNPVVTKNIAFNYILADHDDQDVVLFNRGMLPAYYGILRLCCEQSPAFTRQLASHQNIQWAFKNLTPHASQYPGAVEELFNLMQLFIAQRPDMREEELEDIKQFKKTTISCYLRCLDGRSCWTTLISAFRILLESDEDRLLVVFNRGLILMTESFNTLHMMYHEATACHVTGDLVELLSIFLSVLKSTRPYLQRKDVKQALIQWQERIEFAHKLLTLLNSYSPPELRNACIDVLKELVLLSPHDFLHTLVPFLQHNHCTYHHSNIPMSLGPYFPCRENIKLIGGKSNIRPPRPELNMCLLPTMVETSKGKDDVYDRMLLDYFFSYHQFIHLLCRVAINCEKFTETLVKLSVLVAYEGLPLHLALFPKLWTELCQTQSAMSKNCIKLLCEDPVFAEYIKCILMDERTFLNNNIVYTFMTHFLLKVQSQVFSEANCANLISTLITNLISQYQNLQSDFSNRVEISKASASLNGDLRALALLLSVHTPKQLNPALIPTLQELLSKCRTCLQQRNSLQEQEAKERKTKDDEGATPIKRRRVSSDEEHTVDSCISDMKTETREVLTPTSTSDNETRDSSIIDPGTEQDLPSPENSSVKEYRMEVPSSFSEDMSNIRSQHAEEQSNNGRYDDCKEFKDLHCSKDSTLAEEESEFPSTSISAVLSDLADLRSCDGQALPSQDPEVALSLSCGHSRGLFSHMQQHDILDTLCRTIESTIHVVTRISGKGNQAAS
Method in brief: (§1)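 HEK293T lysate in Tris/CHAPS/IGEPAL buffer with protease inhibitors (495 µg per sample) was given fragment at 200 µM or vehicle for 3 h, in triplicate. It then received Biotin-Ahx-Ub-VS at 0.5 µM final for 1 h. Labelled DUBs were NeutrAvidin-enriched, digested with LysC and trypsin, and run by diaPASEF LC-MS/MS. Values are average log2 fragment/vehicle ratios by unpaired t-test on global-median-normalised Spectronaut quantities of proteins with ≥2 unique peptides.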

USP36 = biological target: T1, USP36 (UniProt Q9P275)
T1 sequence (whole entry): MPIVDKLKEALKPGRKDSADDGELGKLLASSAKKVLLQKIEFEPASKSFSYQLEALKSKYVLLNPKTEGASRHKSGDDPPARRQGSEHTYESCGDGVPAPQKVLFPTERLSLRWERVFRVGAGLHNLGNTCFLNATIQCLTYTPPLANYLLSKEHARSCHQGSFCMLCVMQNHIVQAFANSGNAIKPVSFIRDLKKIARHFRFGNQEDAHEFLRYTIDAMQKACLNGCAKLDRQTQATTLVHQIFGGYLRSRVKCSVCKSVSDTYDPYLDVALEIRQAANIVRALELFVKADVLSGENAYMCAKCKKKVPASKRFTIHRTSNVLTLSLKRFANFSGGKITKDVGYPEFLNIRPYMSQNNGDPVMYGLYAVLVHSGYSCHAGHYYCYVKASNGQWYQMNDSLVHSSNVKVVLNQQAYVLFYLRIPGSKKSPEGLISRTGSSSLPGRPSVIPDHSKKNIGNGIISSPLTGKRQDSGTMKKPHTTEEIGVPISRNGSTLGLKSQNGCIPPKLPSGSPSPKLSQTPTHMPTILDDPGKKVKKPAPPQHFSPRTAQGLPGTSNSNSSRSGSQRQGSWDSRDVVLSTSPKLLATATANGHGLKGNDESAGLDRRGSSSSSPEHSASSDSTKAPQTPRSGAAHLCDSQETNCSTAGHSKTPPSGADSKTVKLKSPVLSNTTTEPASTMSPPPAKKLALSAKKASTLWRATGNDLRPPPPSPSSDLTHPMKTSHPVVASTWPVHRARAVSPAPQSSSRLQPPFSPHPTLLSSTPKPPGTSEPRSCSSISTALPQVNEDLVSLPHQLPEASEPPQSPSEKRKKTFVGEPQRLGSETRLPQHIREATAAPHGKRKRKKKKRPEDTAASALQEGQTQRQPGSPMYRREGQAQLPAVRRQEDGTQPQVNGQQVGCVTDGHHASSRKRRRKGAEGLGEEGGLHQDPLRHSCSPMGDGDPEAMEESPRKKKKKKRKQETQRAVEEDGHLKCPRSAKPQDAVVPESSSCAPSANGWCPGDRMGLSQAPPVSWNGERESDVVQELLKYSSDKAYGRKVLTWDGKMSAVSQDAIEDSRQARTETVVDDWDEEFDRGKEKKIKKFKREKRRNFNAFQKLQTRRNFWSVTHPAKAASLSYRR
Method in brief: as §1

USP38 = biological target: T2, USP38 (UniProt Q8NB14)
T2 sequence (whole entry): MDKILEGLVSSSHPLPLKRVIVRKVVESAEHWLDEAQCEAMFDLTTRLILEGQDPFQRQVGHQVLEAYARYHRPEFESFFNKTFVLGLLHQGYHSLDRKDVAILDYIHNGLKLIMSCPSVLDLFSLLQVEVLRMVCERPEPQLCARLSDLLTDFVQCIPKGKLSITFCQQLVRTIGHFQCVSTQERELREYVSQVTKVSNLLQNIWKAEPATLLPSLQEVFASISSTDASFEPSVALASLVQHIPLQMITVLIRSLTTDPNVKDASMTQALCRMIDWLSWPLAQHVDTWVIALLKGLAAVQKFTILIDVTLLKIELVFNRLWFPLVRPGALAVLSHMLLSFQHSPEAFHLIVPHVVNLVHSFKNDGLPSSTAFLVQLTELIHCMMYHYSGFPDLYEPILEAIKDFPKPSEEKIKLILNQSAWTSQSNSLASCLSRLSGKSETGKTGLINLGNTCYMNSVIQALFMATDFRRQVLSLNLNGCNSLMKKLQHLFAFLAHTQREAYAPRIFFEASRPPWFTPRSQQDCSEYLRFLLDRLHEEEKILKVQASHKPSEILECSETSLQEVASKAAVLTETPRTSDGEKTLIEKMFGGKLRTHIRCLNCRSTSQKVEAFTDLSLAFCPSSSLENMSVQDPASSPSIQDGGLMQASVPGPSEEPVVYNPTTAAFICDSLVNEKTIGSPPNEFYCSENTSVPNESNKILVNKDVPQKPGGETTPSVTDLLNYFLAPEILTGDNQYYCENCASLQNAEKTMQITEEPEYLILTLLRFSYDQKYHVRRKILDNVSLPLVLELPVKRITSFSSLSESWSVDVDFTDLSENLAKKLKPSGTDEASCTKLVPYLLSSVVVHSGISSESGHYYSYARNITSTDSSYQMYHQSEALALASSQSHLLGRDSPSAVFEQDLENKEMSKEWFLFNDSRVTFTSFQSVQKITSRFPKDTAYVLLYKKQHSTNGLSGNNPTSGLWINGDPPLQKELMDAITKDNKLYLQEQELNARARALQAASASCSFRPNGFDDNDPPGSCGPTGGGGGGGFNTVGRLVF
Method in brief: as §1

USP39 = biological target: T3, USP39 (UniProt Q53GS9)
T3 sequence (whole entry): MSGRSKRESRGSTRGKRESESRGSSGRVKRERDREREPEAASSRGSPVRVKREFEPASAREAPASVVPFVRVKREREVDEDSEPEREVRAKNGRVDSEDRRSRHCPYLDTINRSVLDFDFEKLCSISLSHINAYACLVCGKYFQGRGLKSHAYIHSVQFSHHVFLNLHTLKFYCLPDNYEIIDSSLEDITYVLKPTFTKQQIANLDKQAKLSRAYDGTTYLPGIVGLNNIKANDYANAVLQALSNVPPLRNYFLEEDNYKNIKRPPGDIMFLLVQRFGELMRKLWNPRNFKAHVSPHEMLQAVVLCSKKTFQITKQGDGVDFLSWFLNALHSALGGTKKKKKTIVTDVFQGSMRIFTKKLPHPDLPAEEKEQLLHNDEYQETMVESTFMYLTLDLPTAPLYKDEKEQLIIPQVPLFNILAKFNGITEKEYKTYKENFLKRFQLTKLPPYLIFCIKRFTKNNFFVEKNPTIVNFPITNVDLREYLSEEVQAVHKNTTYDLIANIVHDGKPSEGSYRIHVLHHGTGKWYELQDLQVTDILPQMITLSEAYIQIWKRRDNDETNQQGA
Method in brief: as §1

USP4 = biological target: T4, USP4 (UniProt Q13107)
T4 sequence (whole entry): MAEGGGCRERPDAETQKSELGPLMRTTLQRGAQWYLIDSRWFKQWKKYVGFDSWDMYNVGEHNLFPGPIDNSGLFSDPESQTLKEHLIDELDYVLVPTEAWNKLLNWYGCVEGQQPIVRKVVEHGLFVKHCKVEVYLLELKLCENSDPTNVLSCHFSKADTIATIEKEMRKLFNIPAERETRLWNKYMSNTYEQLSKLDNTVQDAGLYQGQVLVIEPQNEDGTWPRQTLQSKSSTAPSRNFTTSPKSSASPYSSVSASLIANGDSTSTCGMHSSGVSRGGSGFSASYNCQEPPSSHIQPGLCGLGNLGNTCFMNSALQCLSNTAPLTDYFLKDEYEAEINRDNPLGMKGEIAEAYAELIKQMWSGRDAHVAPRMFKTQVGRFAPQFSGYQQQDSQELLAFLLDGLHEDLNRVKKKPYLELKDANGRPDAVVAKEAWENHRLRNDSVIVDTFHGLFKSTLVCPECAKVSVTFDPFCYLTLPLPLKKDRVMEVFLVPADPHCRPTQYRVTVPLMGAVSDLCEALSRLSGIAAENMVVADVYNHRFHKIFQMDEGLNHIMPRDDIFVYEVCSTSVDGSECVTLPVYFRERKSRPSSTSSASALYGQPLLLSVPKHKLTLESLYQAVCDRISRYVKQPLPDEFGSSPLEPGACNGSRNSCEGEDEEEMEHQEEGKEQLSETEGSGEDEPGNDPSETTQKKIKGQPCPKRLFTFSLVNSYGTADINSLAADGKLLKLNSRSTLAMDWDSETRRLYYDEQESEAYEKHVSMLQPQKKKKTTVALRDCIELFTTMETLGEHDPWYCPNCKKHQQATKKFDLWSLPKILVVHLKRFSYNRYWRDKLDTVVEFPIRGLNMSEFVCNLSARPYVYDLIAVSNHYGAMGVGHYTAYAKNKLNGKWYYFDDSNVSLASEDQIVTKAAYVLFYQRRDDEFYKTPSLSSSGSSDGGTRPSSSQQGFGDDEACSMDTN
Method in brief: as §1

Measured: log2 ratio of Biotin-Ahx-Ub-VS probe labelling

Cl.Cn1nc2c(c1CNC(=O)CCl)CCCC2
inactive: USP34 -0.177 | USP36 -0.0094 | USP38 0.0557 | USP39 0.242 | USP4 0.0436
